Data reported in PubChem BioAssay (NCI).
About 79,000 compounds went through this panel and 15% of them were active in at least one assay; those are over-represented in the sample as a whole. Calls of active or inactive are those of the source. Cut-off read from the data, not from the text of the source: active = growth inhibition above about 70%; inactive = the rest.

What was measured:
[1] = NCI Yeast Anticancer Drug Screen. Data for the rad52 strain (AID 147);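 note: 0% = growth of vehicle-treated control cultures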; details: S. cerevisiae rad52 mutant growth inhibition, stronger effect = higher value
Procedure, shortened: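 Inhibition of yeast growth, referenced to vehicle controls, was the measured output for a strain with defective DNA damage repair.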

[2] = NCI Yeast Anticancer Drug Screen. Data for the wt1 strain (AID 149);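 note: 0% = growth of vehicle-treated wt1 cultures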; details: S. cerevisiae wt1 strain (SPY 50644) growth inhibition, stronger effect = higher value
Procedure, shortened: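 Growth inhibition read against vehicle controls after compound exposure of the wt1 yeast strain.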

[3] = NCI Yeast Anticancer Drug Screen. Data for the rad50EPP+ strain (AID 151);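 note: 0% = growth of vehicle-treated control cultures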; details: S. cerevisiae rad50 mutant strain, stronger effect = higher value
Procedure, shortened: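 Genetically defined yeast (rad50EPP+, DNA damage repair alteration) is grown with compound, and inhibition of growth is expressed relative to vehicle-treated controls.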

[4] = NCI Yeast Anticancer Drug Screen. Data for the mgt1 strain (AID 153); details: S. cerevisiae mgt1 mutant growth inhibition, stronger effect = higher value
Procedure, shortened: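 In the mgt1 strain, test compounds were added and growth inhibition was determined relative to vehicle-treated controls.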

[5] = NCI Yeast Anticancer Drug Screen. Data for the rad50 strain (AID 155);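 note: 0% = growth of vehicle-only cultures of the same strain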; details: S. cerevisiae rad50 strain growth inhibition, stronger effect = higher value
Procedure, shortened: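 Readout: growth inhibition relative to vehicle-treated cultures. Compound exposure was carried out in a genetically defined yeast strain deficient in DNA damage repair.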

[6] = NCI Yeast Anticancer Drug Screen. Data for the mec2-1 strain (AID 157); details: S. cerevisiae mec2-1 strain, stronger effect = higher value
Procedure, shortened: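 Each compound was tested on mec2-1 yeast, a strain altered in DNA damage repair or cell cycle control. Growth inhibition is reported relative to vehicle.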

[7] = NCI Yeast Anticancer Drug Screen. Data for the rad14 strain (AID 159);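 note: 0% = growth of vehicle-treated control cultures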; details: S. cerevisiae rad14 strain growth inhibition, stronger effect = higher value
Procedure, shortened: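 Growth inhibition vs vehicle controls; genetically altered yeast strain (DNA damage repair defect) treated with test compounds.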

[8] = NCI Yeast Anticancer Drug Screen. Data for the sgs1 mgt1 strain (AID 161);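 note: 0% = growth of cultures given vehicle only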; details: S. cerevisiae sgs1 mgt1 strain, stronger effect = higher value
Procedure, shortened: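 Inhibition of yeast growth, normalised to vehicle-treated controls, is reported for a strain bearing genetic alterations in DNA damage repair.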

[9] = NCI Yeast Anticancer Drug Screen. Data for the CLN2oe strain (AID 163);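 note: 0% = growth of vehicle-only control cultures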; details: S. cerevisiae CLN2oe strain, stronger effect = higher value
Procedure, shortened: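 First, the altered yeast strain was treated with each compound; second, its growth was measured; finally, inhibition was derived by comparison with vehicle controls.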

[10] = NCI Yeast Anticancer Drug Screen. Data for the cln2 rad14 strain (AID 165);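 note: 0% = growth equal to vehicle treated cultures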; details: S. cerevisiae cln2 rad14 strain, stronger effect = higher value
Procedure, shortened: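 Test compounds were added to cln2 rad14 yeast cultures; inhibition of growth was then determined by comparison with vehicle treatment.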

[11] = NCI Yeast Anticancer Drug Screen. Data for the bub3 strain (AID 167); details: S. cerevisiae bub3 mutant strain, stronger effect = higher value
Procedure, shortened: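 Readout: yeast growth inhibition, expressed relative to vehicle-only wells. The test organism is a mutant strain from a panel with lesions in DNA repair or checkpoint genes.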

[12] = NCI Yeast Anticancer Drug Screen. Data for the wt2 strain (AID 169);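 note: 0% = growth of vehicle-treated yeast cultures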; details: S. cerevisiae wt2 strain growth inhibition, stronger effect = higher value
Procedure, shortened: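 The panel's yeast strains carry defined changes in DNA repair or cell cycle genes. Each strain is grown with compound, and growth loss is scored relative to vehicle.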

[13] = NCI Yeast Anticancer Drug Screen. Data for the mlh1 strain (AID 171);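 note: 0% = growth of vehicle-treated control cultures of the same strain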; details: S. cerevisiae mlh1 strain growth inhibition, stronger effect = higher value
Procedure, shortened: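 Inhibition values reflect reduced yeast growth in the presence of compound, referenced to vehicle controls, using a strain chosen for its alteration in DNA repair or cell cycle control.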

[14] = NCI Yeast Anticancer Drug Screen. Data for the sgs1 strain (AID 173);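 note: 0% = growth of vehicle-only control cultures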; details: S. cerevisiae sgs1 mutant, stronger effect = higher value
Procedure, shortened: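 Vehicle-treated cultures served as reference for growth inhibition of a yeast strain altered in DNA damage repair or cell cycle control after compound exposure.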

[15] = NCI Yeast Anticancer Drug Screen. Data for the mlh1 rad18 strain (AID 175); details: S. cerevisiae mlh1 rad18 strain growth inhibition, stronger effect = higher value
Procedure, shortened: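 Inhibition values reflect reduced growth of mutant yeast versus vehicle-treated controls following compound exposure; the mutations affect DNA damage repair.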

[16] = NCI Yeast Anticancer Drug Screen. Data for the rad18 strain (AID 177); details: S. cerevisiae rad18 mutant growth inhibition, stronger effect = higher value
Procedure, shortened: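 Steps: expose repair-mutant yeast to compound; measure growth; express as inhibition relative to vehicle control.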

[17] = at 5.0 µM (retest, dose inferred, filed as 0.5)
[18] = at 50.0 µM (retest, dose inferred, filed as 5.0)

Measured: growth inhibition

CC1=CC(=C(c2ccc(N)c(C)c2)c2ccc(N)c(C)c2)C=CC1=N
active: [1]; at 100.0 µM 97% | [2]; at 100.0 µM 90% | [3]; at 100.0 µM 83% | [4]; at 100.0 µM 97% | [5]; [18] 87% | [5]; at 50.0 µM 85.2% | [5]; at 100.0 µM 96% | [6]; [18] 97% | [6]; at 50.0 µM 89.6% | [6]; at 100.0 µM 96% | [7]; at 100.0 µM 97% | [8]; [18] 79% | [8]; at 50.0 µM 83.7% | [9]; at 100.0 µM 97% | [10]; [18] 75% | [10]; at 50.0 µM 74.5% | [11]; [18] 97% | [11]; at 50.0 µM 89.8% | [11]; at 100.0 µM 96% | [12]; at 33.0 µM 75% | [12]; at 100.0 µM 97% | [13]; at 100.0 µM 96% | [14]; at 100.0 µM 95% | [15]; [18] 94% | [15]; at 50.0 µM 84.8% | [16]; at 100.0 µM 96%
inactive: [1]; at 1.2 µM 24% | [1]; at 3.7 µM 41% | [1]; at 11.0 µM 47% | [1]; at 33.0 µM 64% | [2]; at 1.2 µM 8% | [2]; at 3.7 µM 9% | [2]; at 11.0 µM 7% | [2]; at 33.0 µM 6% | [3]; at 1.2 µM 8% | [3]; at 3.7 µM 17% | [3]; at 11.0 µM 23% | [3]; at 33.0 µM 30% | [4]; at 1.2 µM -2% | [4]; at 3.7 µM 7% | [4]; at 11.0 µM 12% | [4]; at 33.0 µM 39% | [5]; at 1.2 µM 21% | [5]; at 3.7 µM 10% | [5]; [17] 20% | [5]; at 11.0 µM 18% | [5]; at 33.0 µM 22% | [6]; at 1.2 µM 1% | [6]; at 3.7 µM 5% | [6]; [17] 18% | [6]; at 11.0 µM 3% | [6]; at 33.0 µM 37% | [7]; at 1.2 µM 0% | [7]; at 3.7 µM 2% | [7]; at 11.0 µM -2% | [7]; at 33.0 µM 19% | [8]; [17] 30% | [9]; at 1.2 µM 19% | [9]; at 3.7 µM 36% | [9]; at 11.0 µM 41% | [9]; at 33.0 µM 50% | [10]; [17] 9% | [11]; at 1.2 µM 12% | [11]; at 3.7 µM 26% | [11]; [17] 18% | [11]; at 11.0 µM 29% | [11]; at 33.0 µM 54% | [12]; at 1.2 µM -33% | [12]; at 3.7 µM -20% | [12]; at 11.0 µM -31% | [13]; at 1.2 µM 7% | [13]; at 3.7 µM 10% | [13]; at 11.0 µM 14% | [13]; at 33.0 µM 55% | [14]; at 1.2 µM 5% | [14]; at 3.7 µM 19% | [14]; at 11.0 µM 18% | [14]; at 33.0 µM 51% | [15]; [17] 51% | [16]; at 1.2 µM 2% | [16]; at 3.7 µM 20% | [16]; at 11.0 µM 20% | [16]; at 33.0 µM 35%

O=S1(=O)CCC2=CC(C(F)(F)F)=CC(C(F)(F)F)=CN21
inactive: [1]; at 1.2 µM 26% | [1]; at 3.7 µM 42% | [2]; at 1.2 µM 2% | [2]; at 3.7 µM 29% | [2]; at 11.0 µM 53% | [3]; at 1.2 µM 2% | [3]; at 3.7 µM 16% | [3]; at 11.0 µM 24% | [3]; at 33.0 µM 38% | [4]; at 1.2 µM 15% | [4]; at 3.7 µM 27% | [4]; at 11.0 µM 55% | [5]; at 1.2 µM 61% | [5]; [17] 38% | [6]; at 1.2 µM 52% | [6]; at 3.7 µM 61% | [6]; [17] 66% | [7]; at 1.2 µM 25% | [7]; at 3.7 µM 38% | [7]; at 11.0 µM 67% | [8]; [17] 59% | [9]; at 1.2 µM 25% | [9]; at 3.7 µM 22% | [9]; at 11.0 µM 40% | [9]; at 33.0 µM 68% | [10]; [17] 13% | [11]; at 1.2 µM 26% | [11]; at 3.7 µM 52% | [11]; [17] 57% | [12]; at 1.2 µM 3% | [12]; at 3.7 µM 14% | [12]; at 11.0 µM 51% | [13]; at 1.2 µM 27% | [13]; at 3.7 µM 36% | [13]; at 11.0 µM 67% | [14]; at 1.2 µM 51% | [14]; at 3.7 µM 67% | [16]; at 1.2 µM 54% | [16]; at 3.7 µM 67%
active: [1]; at 11.0 µM 71% | [1]; at 33.0 µM 89% | [1]; at 100.0 µM 98% | [2]; at 33.0 µM 83% | [2]; at 100.0 µM 98% | [3]; at 100.0 µM 79% | [4]; at 33.0 µM 82% | [4]; at 100.0 µM 98% | [5]; at 3.7 µM 71% | [5]; at 11.0 µM 79% | [5]; at 33.0 µM 89% | [5]; [18] 96% | [5]; at 50.0 µM 95.5% | [5]; at 100.0 µM 98% | [6]; at 11.0 µM 81% | [6]; at 33.0 µM 93% | [6]; [18] 97% | [6]; at 50.0 µM 97.9% | [6]; at 100.0 µM 99% | [7]; at 33.0 µM 91% | [7]; at 100.0 µM 98% | [8]; [18] 98% | [8]; at 50.0 µM 94.4% | [9]; at 100.0 µM 98% | [10]; [18] 92% | [10]; at 50.0 µM 83.9% | [11]; at 11.0 µM 78% | [11]; at 33.0 µM 92% | [11]; [18] 89% | [11]; at 50.0 µM 96.9% | [11]; at 100.0 µM 98% | [12]; at 33.0 µM 83% | [12]; at 100.0 µM 98% | [13]; at 33.0 µM 86% | [13]; at 100.0 µM 98% | [14]; at 11.0 µM 80% | [14]; at 33.0 µM 94% | [14]; at 100.0 µM 99% | [15]; [17] 76% | [15]; [18] 98% | [15]; at 50.0 µM 97.2% | [16]; at 11.0 µM 79% | [16]; at 33.0 µM 90% | [16]; at 100.0 µM 97%
